High-throughput results from PubChem.
Tb PYK inh – blocks Trypanosoma brucei pyruvate kinase; Potency, µM (doses to about 76.8 µM), for the others: at the top dose activity, negative = inhibition, actives largely listed as inhibitors; TbPYK enzyme, Kinase-Glo Plus ATP luminescence, 45 min; 410,000 compounds, 0.12% hits; Q57TT1; further: potency means the concentration at half of the fitted maximal effect; on the % scale 0 is the no-effect control and ±100 the full control effect; nearly all actives have a fitted effect of over 50% in size
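T. brucei PYK with substrate was exposed to pin-transferred compounds across a concentration series, then started with 130 uM ADP (final). After 45 min at room temperature, Kinase-Glo Plus luminescence was read, normalized and curve-fitted.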
CHX counter – counter-screen for Shiga toxin inhibitors: cycloheximide protein synthesis inhibition; cell reporter, cycloheximide protein synthesis inhibition counterscreen; max response, %; 300,000 compounds, 12% hits; in the data active means max response mostly above about 13%, no sharp cut-off; inactive means mostly below about 14%; further: read at 38.3 µM for the half of the compounds with a filed dose; 0% is about no effect
LmPK inh – blocks Leishmania mexicana pyruvate kinase activity | Potency, µM (titrated, usually from 57.5 µM), inactives show top-dose activity change, negative = inhibition, actives largely listed as inhibitors | purified LmPK, Kinase-Glo ATP luminescence, 1 h | 290,000 compounds, 0.37% hits | Q27686; further: potency means the concentration at half of the fitted maximal effect; on the % scale 0 is the no-effect control and ±100 the full control effect
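Pyruvate kinase activity monitored as ATP production (luciferase luminescence). Conditions: 0.1 nM enzyme, 0.5 mM PEP, 0.1 mM ADP, 1 h, RT; normalized against uninhibited and no-enzyme wells.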
Sm TGR block – S. mansoni TGR enzyme inhibition. Q962Y6. purified TGR, DTNB reduction, TNB absorbance 405 nm. 360,000 compounds, 3% hits. Potency, µM (top dose mostly 114 µM), without a hit: at the highest dose activity change, negative = inhibition, usual class: inhibitors; further: potency means the concentration at half of the fitted maximal effect; on the % scale 0 is the no-effect control and ±100 the full control effect; nearly all actives have a fitted effect of over 60% in size
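TGR 20 nM + NADPH 100 uM (dispensed conc.), cpd preinc 15 min RT; start with NADPH (500 uM addition) then DTNB (15 mM addition). Kinetic TNB absorbance, 405 nm filter. Four-parameter Hill fit across titration.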
Shiga inhibitor – inhibitors of Shiga toxin in Vero cells | inhibition, % at 38.7 µM | 290,000 compounds, 9.2% hits | Vero cells, Shiga toxin protein synthesis inhibition reporter | AID 2315; in the data active means inhibition mostly above about 28%, no sharp cut-off; inactive means mostly below about 43%; further: 0% is about no effect
FBPA Giardia inh – inhibitors of Giardia lamblia fructose-1,6-bisphosphate aldolase | purified Giardia FBPA | Potency, µM (doses to about 59.6 µM), for inactives: at the highest dose activity, negative = inhibition, actives largely listed as inhibitors | 290,000 compounds, 0.71% hits | AID 2451; further: potency means the concentration at half of the fitted maximal effect; on the % scale 0 is the no-effect control and ±100 the full control effect; nearly all actives have a fitted effect of over 55% in size
Target sequence (A8B2U2 whole entry, looked up): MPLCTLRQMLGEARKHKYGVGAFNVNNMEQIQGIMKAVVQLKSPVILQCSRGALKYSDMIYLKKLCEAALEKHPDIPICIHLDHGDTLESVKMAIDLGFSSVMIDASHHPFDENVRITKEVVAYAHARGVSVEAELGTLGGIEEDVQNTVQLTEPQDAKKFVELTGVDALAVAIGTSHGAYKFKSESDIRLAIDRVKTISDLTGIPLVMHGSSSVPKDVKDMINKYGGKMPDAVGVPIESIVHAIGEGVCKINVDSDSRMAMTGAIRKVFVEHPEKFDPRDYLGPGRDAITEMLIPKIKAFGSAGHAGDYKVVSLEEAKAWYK
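40 nM FBPA preincubated 10 min at RT with compound (up to 57.5 uM final), then substrate plus GAPDH/TPI/NAD/arsenate coupling and diaphorase/resazurin added. Fluorescence read after 20 min at RT, 525/598 nm.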
Starred values were filed as active, the others as inactive; ? = inconclusive; nt = no result given; + = active, no number; ! = a repeat was not active; [ ] = another dose, or the depositor's remark. The sample as a whole holds a higher share of hits than the screen did. Unless noted, the call rests on the fitted dose curve; in most records, active means well fitted curve in the direction sought with a large enough effect; inconclusive means small, poorly fitted or top-dose-only effect, or another doubt; inactive means no such curve, though single readings can be large; an effect the other way counts as inactive or inconclusive.

SMILES	Tb PYK inh	CHX counter	LmPK inh	Sm TGR block	Shiga inhibitor	FBPA Giardia inh
Cc1ccc2c(COC(=O)C3=COCCO3)cc(=O)oc2c1	1%	64*	5%	9%[11.4 µM]	89*	5%
Cc1coc2c1C(=O)C(=O)c1c-2ccc2c1CCCC2(C)C	2%	24*	1%	10µM*	39*	18µM*!
COc1cccc(C(=O)NNC(=S)NC2CCCCC2)c1	-9%	42*	3%	5%	47*	8%
COc1ccc(NC2=CC(=O)N(C)C2=O)cc1	-2%	21	-1%	?	+	-27%
Cc1ccc(NC(=O)c2ccc3c(c2)C(=O)N(CC2CCCO2)C3=O)cc1C (stereo not drawn)	-4%	45*	1%	9%	67*	-6%
O=[N+]([O-])c1c(Nc2ccccc2O)cc(N2CCOCC2)c2nonc12	-1%	-7	10%	4%	-2	2%
COc1cccc(Nc2nc(-c3sc(NC(=O)CC(C)C)nc3C)cs2)c1	-6%	12	4%	-2%	15	2%
Cc1ccc(/C=C2\CC(C)CC3=C2NC(=S)NC3c2ccc(C)cc2)cc1 (stereo not drawn)	-26%	-3	5%	16µM*	-9	1%
CC(=O)OCC1OC(C#CCCc2ccccc2)C=CC1OC(C)=O (stereo not drawn)	nt	nt	nt	nt	nt	3%[12.9 µM]
O=C1CN(C(=O)COc2ccc(Cl)cc2Cl)C(c2ccc(F)cc2)c2cc(F)ccc2N1 (stereo not drawn)	0%	nt	nt	-10%	nt	nt
COc1ccc(Nc2cccccc2=O)cc1	4%	15	-1%	-32%	27	0%
O=c1c2ccccc2ncn1CCCSc1ccc(Cl)cc1	-7%	-3	-1%	8%	-5	2%
N#CC1=C(N)C(C#N)(C#N)C(c2ccc[nH]2)C2CCCC=C12 (stereo not drawn)	?	-1	4%	16µM*	29	?
Cc1ccc(CNC(=O)c2nn(C)c(C)c2[N+](=O)[O-])cc1	-4%	-3	2%	5%	-3	0%
O=C(O)c1ccccc1C(=O)N1N=C(c2ccccc2)CC1c1ccccc1O (stereo not drawn)	-2%	52*	-6%	-14%	67*	11%
COc1ccc(CNc2ncccc2[N+](=O)[O-])cc1	-5%	26*	-5%	-7%	52*	13%
Cc1ccc(Cn2cc(SCC(=O)Nc3nccs3)c3ccccc32)cc1	4%	24*	2%	-4%	33	6%
CCOc1cccc(C(=O)N(Cc2ccco2)C2CCS(=O)(=O)C2)c1 (stereo not drawn)	0%	1	-1%	35µM*	-2	4%
CCc1nc2ccc(C(=O)NCc3ccc(OC)cc3)cn2c1N(C)C(=O)Cc1ccccc1	-7%	nt	nt	nt	nt	nt
COc1ccc(NC(=O)NC2CCCCC2C)cc1 (stereo not drawn)	3%	1	3%	12%	27	1%
CC[n+]1c(/C=C2/C=C(C)CC(C)C2)sc2ccccc21 (stereo not drawn)	?	-4	0%	40µM*	3	?
CCOC(=O)c1ccc(NC(=O)C(CC)CC)cc1	-3%	30*	-1%	-1%	71*	1%
Cc1ccc(C(=O)N2N=C(c3ccc(Br)cc3)CC2c2ccccc2O)cc1 (stereo not drawn)	-6%	13*	-7%	-5%	6	6%
O=C(C[n+]1cc(Br)cc(Br)c1)c1ccc(-c2ccccc2)cc1	-3%	6	-1%	0%	34	2%
Cc1[nH]n(-c2ccccc2)c(=O)c1N=Nc1ccc(C(N)=O)cc1	-1%	-2	2%	-5%	-4	?
SMILES	Tb PYK inh	CHX counter	LmPK inh	Sm TGR block	Shiga inhibitor	FBPA Giardia inh
Oc1c(CN2CCCCC2)ccc2cccnc12	-7%	nt	nt	nt	nt	nt
Cc1ccc2cc(CN(C(=O)c3ccco3)c3cccc(C)c3C)c(=O)[nH]c2c1	-32%	-2	4%	13µM*	12	3%
COc1ccc(-n2nc(C(=O)NCC(=O)N3CCN(c4ccccn4)CC3)c3ccccc3c2=O)cc1OC	-3%	15*	2%	4%	26	5%
COC(=O)[C@@]1(Cc2ccc(F)cc2)[C@@H]2C(=CC(=O)[C@H]2CC(=O)C(=O)N(C)C)CN1C(=O)c1ccccc1	nt	nt	nt	nt	nt	1%
COc1ccccc1OC(C)C(=O)N(Cc1ccco1)C1CCS(=O)(=O)C1 (stereo not drawn)	6%	14*	-7%	4%	25*	-25%
Cc1ccn2c(Nc3ccc4c(c3)OCO4)c(-c3ccc(O)cc3)nc2c1	-6%	11	-3%	?	41	0%
Cc1ccc(N(Cc2cc3ccc(C)cc3[nH]c2=O)C(=O)c2ccco2)c(C)c1	-23%	-3	5%	8.9µM*	-9	-1%
NS(=O)(=O)c1cccc(NC(=S)NC(=O)C23CC4CC(CC(C4)C2)C3)c1	-15%	23*	0%	?	66*	-1%
CCc1ccc(CNc2ncnc3onc(-c4ccc(Cl)cc4)c23)cc1	-12%	nt	nt	-10%	nt	nt
O=C1CCCCCN1Cc1nnc(SCc2nc3ccccc3s2)n1-c1ccccn1	-10%	74*	-1%	-3%	92*	-16%
COc1ccc2sc(N(Cc3cccnc3)C(=O)C3COc4ccccc4O3)nc2c1 (stereo not drawn)	-4%[15.4 µM]	nt	nt	-6%	nt	nt
OCCN(Cc1ccccc1)c1ncnc2sccc12	1%	-1	-5%	-4%	-11	6%
CC(=O)Nc1ccc(-c2cc(-c3ccccc3)nc(-c3ccccc3)n2)cc1	-5%	5	2%	5%	-4	0%
COc1ccccc1-n1cc(-c2ccccc2)[nH]c1=S	-21%	5	-11%	2%	-4	14%
Cc1ccc(NC(=O)n2ccc(-c3ccc(-n4ccnc4)cc3)n2)cc1	0%	40*	0%	3%	85*	2%
COc1ccc(Cc2n[nH]c(=S)o2)cc1	-25%	-3	1%	35µM*	-4	-27%
Cc1ccc(NC(=O)Cn2c(=O)n(CC3CCCO3)c(=O)c3ccccc32)cc1 (stereo not drawn)	-9%	nt	nt	-9%	nt	nt
CN(C)CCN(Cc1ccco1)c1ccccn1	1%	nt	nt	nt	nt	nt
O=C(c1cn(Cc2ccccc2)nc1-c1ccccc1)N1CCN(c2ccccn2)CC1	0%	nt	nt	4%	nt	nt
CCc1ccc(NC(=O)c2cc(CC(C)C)on2)cc1	-1%	33*	0%	7%	39*	0%
O=C(CN1CCN(c2ccccc2F)CC1)NC(=O)NCc1ccco1	-6%	-2	-2%	28µM*	-9	-3%
Cc1cc(C(=O)CCl)c(C)n1CCc1ccc(F)cc1	-11%	10	2%	2.5µM*	-27	-5%
